Screening data: PubChem BioAssay, National Center for Advancing Translational Sciences (NCATS)
TDP43 rescue: inhibitors of TDP-43 toxicity in yeast; 410,000 compounds, 1.8% hits; Potency, µM (series often up to 46.1 µM), hits mostly activators; TDP-43 expressing yeast growth rescue, BacTiter-Glo, 24 h; further: nearly all actives have a fitted effect of over 50% in size
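Galactose-induced TDP-43 yeast, OD600=0.02, compound pinned; 24 hr, 30 deg C; BacTiter-Glo luminescence for growth. Inhibitors of TDP-43 toxicity read as activators.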
Abeta rescue: A-beta toxicity reversal in yeast | yeast expressing A-beta42, growth rescue, OD600, 48 h; response scale: 0% DMSO, 100% iron-clioquinol control | 410,000 compounds, 0.063% hits | AID 1347071 | Potency, µM (top dose mostly 46.1 µM), hits mostly activators; further: nearly all actives have a fitted effect of over 55% in size
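Yeast growth medium received pinned compounds, then yeast cells expressing toxic A-beta were added; plates incubated at 30 C for 48 hr. Growth read as absorbance at 600 nm, normalized to DMSO and equimolar FeCl3 plus clioquinol controls.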
FUS yeast rescue: rescues growth of FUS-expressing yeast. Potency, µM (top dose mostly 76.6 µM), most hits filed as activators. AID 1347120. 390,000 compounds, 0.24% hits. S. cerevisiae FUS-expressing, growth rescue, OD600, 24 h; further: nearly all actives have a fitted effect of over 55% in size
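S. cerevisiae expressing FUS from galactose induction served as the toxicity model. Growth after 24hr at 30C, read as absorbance at 600 nm, indicates suppression of toxicity; compounds dosed at several concentrations.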
aSyn yeast inh: rescues yeast growth from alpha-synuclein toxicity | Yeast expressing alpha-synuclein, growth rescue, BacTiter-Glo, 24 h | AID 652106 | Potency, µM (titrated, usually from 46.1 µM), hits mostly activators | 370,000 compounds, 0.14% hits; further: nearly all actives have a fitted effect of over 65% in size
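Screening used galactose-induced yeast with toxic alpha-synuclein levels, exposed to compound for 24 hr at 30 deg C. Cell growth, read with BacTiter-Glo luminescence, gave the measured signal.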
Hits are given with their value; . = inactive; ? = inconclusive; / = no result given; [ ] = another dose, or the depositor's remark. Most compounds without a hit are left out; they make up all but 2.1% or so of the library. The call rests on the fitted dose curve; in most records, active means well fitted curve in the direction sought with a large enough effect; inconclusive means small, poorly fitted or top-dose-only effect, or another doubt; inactive means no such curve, though single readings can be large; an effect the other way counts as inactive or inconclusive.

SMILES	TDP43 rescue	Abeta rescue	FUS yeast rescue	aSyn yeast inh
O=C(Nc1ccc(Br)cc1F)c1cnn2c1NC(=C1CC1)C=C2C(F)F	/	/	/	.
O=S(=O)(c1cccnc1)N1CCN(c2nc(-c3cccs3)nc3ccccc23)CC1	/	/	/	.
CCOC(=O)N1CCN(S(=O)(=O)c2ccc(OC)c3ccccc23)CC1	13µM	?	.	.
C=CCSc1nnc(-c2sc(-c3ccccc3)nc2C)n1C	16µM	.	.	/
COc1ccc(/C=C/C(=O)c2ccc(O)cc2)cc1	?	.	.	.
COc1ccc2c(c1)c1nnc(SC(C)C)nc1n2C	/	/	/	7.9µM
Cc1ccccc1NC(=O)c1ccccc1-c1ccccc1	.	.	.	.
COCCNc1nc(NCc2cccc(Cl)c2)c2cnn(C)c2n1	.	.	.	/
Cc1cccc(C(=O)N2CCN=C2SCc2ccc([N+](=O)[O-])cc2)c1	10µM	.	.	.
COc1cc(NC(=O)CC2C(=O)OCCN2Cc2ccccc2)cc(OC)c1 (stereo unspecified)	25µM	.	.	/
COc1ccccc1CNc1ncnc2c1cnn2-c1ccc(C)cc1	35.5µM	.	.	/
CC(=O)N1N=C(c2cccs2)CC1c1ccc(Br)cc1 (stereo unspecified)	25µM	.	.	.
Cc1oc(C)c2c(=O)ccc3c(c12)OC(N)=C(C#N)C3c1ccccc1 (stereo unspecified)	.	.	.	.
CC1CCN(c2oc(-c3ccc(OCc4ccccc4Cl)cc3)nc2C#N)CC1	/	/	/	.
Cc1ccc(-c2c3c(nc4sc(C(N)=O)c(N)c24)CCCC3)o1	.	.	/	.
CCOC(=O)C1CCCCN1C(=O)[C@@H]1CC=C[C@@H]2CCN(c3ccccc3)C(=O)[C@@H]21 (stereo partly specified)	/	/	.	/
O=C(NC(=S)NNC(=O)[C@H]1C[C@@H]1c1ccccc1)c1ccc(F)cc1	10µM	?	.	3.5µM
Clc1ccc(CSc2nc3ncccc3[nH]2)cc1	?	.	.	/
CC(=O)CCc1ccc(Oc2nc(-c3cccnc3)nc3ccccc23)cc1	14µM	.	.	.
COC(=O)c1ccc(COC(=O)c2ccccc2OC)cc1	.	.	.	.
O=C(CN1C(=O)COc2ccc(S(=O)(=O)NC3CCCC3)cc21)Nc1ccc(F)c(Cl)c1	.	.	20µM	/
CSc1ccc(CCNC(=O)c2ccc(-n3c(C)cc4c3CCCC4)cc2)cc1	.	.	.	/
O=C(CCC1N=C2c3ccccc3N=C(SCc3ccccc3F)N2C1=O)NCc1ccccc1 (stereo unspecified)	.	.	.	/
CCCCOc1ccc(C(=O)Nc2cccc(C)n2)cc1	2.8µM	.	/	.
O=C(NNC(=S)Nc1ccccc1)c1cc(-c2cccnc2)nc2ccccc12	?	.	.	.
SMILES	TDP43 rescue	Abeta rescue	FUS yeast rescue	aSyn yeast inh
Cc1nnc(N2C(=O)c3cccc4c([N+](=O)[O-])ccc(c34)C2=O)s1	13µM	.	.	.
CCC1CCc2sc(C(=O)N(C)CC(=O)Nc3cccc(OC)c3)cc2C1 (stereo unspecified)	.	.	/	.
Clc1cccc(CNc2ccn3nc(-c4ccc(OCCN5CCOCC5)cc4)cc3n2)c1	.	.	.	?
C=C1NN(Cc2ccccc2)C(=O)N1c1ccc(OCc2ccccc2)cc1	/	/	/	.
O=C(O)CN(c1cccc(C(F)(F)F)c1)S(=O)(=O)c1ccccc1	.	.	.	.
CCN(CC)C(=O)CC[C@@H]1CC[C@]2(CCCN(S(C)(=O)=O)C2)O1	/	/	.	/
Cc1ccc(S(=O)(=O)N(C(=O)c2ccncc2)c2ccc(OC(=O)c3ccncc3)cc2)c(C)c1	7.08µM	.	/	?
O=C(NCc1nc2ccccc2[nH]1)C1=C[C@H](c2ccc(C(F)(F)F)cc2)C[C@H](OCc2ccc(CO)cc2)O1	.	.	25µM	.
CCOc1ccc(S(=O)(=O)N2CCOCC2)cc1NC(=O)CCOc1ccc(C(C)(C)C)cc1	?	.	.	.
CC(=O)Nc1ccc(NCc2ccc(-c3ccccc3)cc2)cc1	/	.	.	.
c1ccc(-c2cc3ccccc3[nH]2)cc1	11.2µM	.	.	.
CC(CCc1ccccc1)NC(=O)c1nnc(Cc2ccc(Cl)cc2)o1 (stereo unspecified)	22µM	.	.	.
COCCNc1cc(N)c([N+](=O)[O-])cc1[N+](=O)[O-]	11.2µM	.	.	.
Cc1ccc(-c2cc(C(=O)OC3CCOC3=O)c3ccccc3n2)c(C)c1 (stereo unspecified)	17.8µM	.	.	.
COc1ccc(NC(=O)C2CCCN(c3ncccn3)C2)cc1 (stereo unspecified)	.	.	.	.
c1ccc(-c2cnc(CSc3ncnc4sccc34)o2)cc1	22µM	.	.	.
O=C(CSc1ccc(-c2cccs2)nn1)N1CCCCCC1	17.8µM	?	/	.
C=CCN1C(=O)/C(=C/c2ccc(OCC(=O)O)cc2)S/C1=N/c1nccs1	.	.	.	.
COc1ccccc1C(=O)N1CCN(c2nc3cc(C)cc(C)c3cc2C#N)CC1	11.2µM	.	.	.
